Source: PubChem BioAssay AID1159580 (chemical genetic matrix, 2015)
Among all 5,500 compounds or so, about 2,000 (36%) were called active. About 18% were inconclusive and are not listed. Rule as the data show it: active = normalized growth mostly below about 0.91 (no sharp cut-off); inconclusive = no clear call, values can overlap the other calls; inactive = mostly above about 0.92. The list shows a part of the results.

Assay: chemical genetic growth profiling, strain panel (AID 1159580);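 also: tested at 20 µM; growth read once vehicle control cultures reached saturation at 30 °C; 1 = growth at the plate median or of vehicle wells; lower values mean less growth of the strain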
Settings: S. cerevisiae deletion strains, growth OD

Measured: normalized growth

C=CCc1ccccc1OCC(O)CN[C@]1(C)CCC[C@H](C(C)(C)NC(=O)CBr)C1 (some centres not stated)
inactive: locus YAL040C, strain CLN3, active compounds read low 1.01 | locus YER002W, strain NOP16, active compounds read low 1.02 | locus YGR229C, strain SMI1, active compounds read low 1.01 | locus YNL175C, strain NOP13, active compounds read low 1.08 | locus YNL197C, strain WHI3, active compounds read low 1.03 | locus YNL224C, strain SQS1, active compounds read low 1.02 | locus YOR083W, strain WHI5 (second series), active compounds read low 1.09
